Test results reported in PubChem BioAssay (EPA / NIEHS).
Results filed as inconclusive are left out. Activity calls are given as the source filed them. How the source made its calls: active means hit-call score of the fitted dose curve at least 0.9, where 1 is the maximum; inconclusive means response in the unintended direction; inactive means score below 0.9.

Tests used:
[1] = Tanguay_ZF_120hpf_MORT_legacy: (Legacy) Oregon State University Tanguay Lab 120 Hour Post-fertilization zebrafish Assay for Mortality (AID 2283633)
Procedure: (§1) Tanguay_ZF_120hpf_legacy is a whole embryo, multiplexed endpoint assay using zebrafish larvae exposed for 120 hours post fertilization on a 96-well plate.Tanguay_ZF_120hpf_MORT_legacy is one of one assay component(s) measured or calculated from the Tanguay_ZF_120hpf_legacy assay. It is designed to make measurements of embryonic mortality as detected with brightfield microscopy of developing zebrafish embryos.Data from the assay component Tanguay_ZF_120hpf_MORT_legacy was analyzed into 1 assay endpoints. This assay endpoint, Tanguay_ZF_120hpf_MORT_legacy, was analyzed in the positive analysis fitting direction relative to DMSO as the negative control and baseline of activity. […]
(§2) Zebrafish husbandry: Tropical 5D wild-type adult zebrafish were housed in at an approximate density of 1000 per 100 gallon tank at the Sinnhuber Aquatic Research Laboratory, Oregon State University, Corvallis, OR. […] At 24 hpf, embryos were assessed for photomotor response using a custom photomotor response analysis tool (PRAT) and for developmental toxicity endpoints (MO24: mortality at 24 hpf, DP: developmental progression, SM: spontaneous movement, and NC: notochord distortion). At 120 hpf, locomotor activity was measured using Viewpoint Zebralab and assessed for 18 endpoints. […] If mortality occurred for an embryo (at either 24 or 120 hpf), the non-mortality endpoints were not measured.

[2] = Tanguay_ZF_120hpf_YSE_legacy: (Legacy) Oregon State University Tanguay Lab 120 Hour Post-fertilization zebrafish Assay for Yolk Sac Edema (AID 2283634)
Method in brief: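 Readout: presence or absence of yolk sac edema at 120 hpf, fitted upward against DMSO controls. Exposure ran statically from 6 hpf in dechorionated embryos kept at 28C.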

[3] = Tanguay_ZF_120hpf_AXIS_legacy: (Legacy) Oregon State University Tanguay Lab 120 Hour Post-fertilization zebrafish Assay for Body Axis Malformation (AID 2283635);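 further: potency for an increased fraction of larvae scored with body axis malformation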
Method in brief: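 Static 6–120 hpf chemical exposure of dechorionated wild-type 5D zebrafish, one per well at 28C; morphology endpoint scored binary at 120 hpf relative to DMSO control.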

[4] = Tanguay_ZF_120hpf_EYE_legacy: (Legacy) Oregon State University Tanguay Lab 120 Hour Post-fertilization zebrafish Assay for Eye Malformation (AID 2283636);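 further: binary presence or absence of eye malformation scored by brightfield in 120 hpf larvae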
Method in brief: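 Static waterborne exposure of dechorionated zebrafish embryos (strain Tropical 5D), 6 to 120 hpf, sealed plates at 28C, 0.64% DMSO vehicle. Eye malformation is scored as a binary endpoint, with gain of signal analysed relative to DMSO.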

[5] = Tanguay_ZF_120hpf_SNOU_legacy: (Legacy) Oregon State University Tanguay Lab 120 Hour Post-fertilization zebrafish Assay for Snout Malformation (AID 2283637)
Procedure: as §1, with “plate.Tanguay_ZF_120hpf_SNOU_legacy” for “plate.Tanguay_ZF_120hpf_MORT_legacy”, “zebrafish development” for “embryonic mortality”, “Tanguay_ZF_120hpf_SNOU_legacy” for “Tanguay_ZF_120hpf_MORT_legacy”, “Tanguay_ZF_120hpf_SNOU_legacy,” for “Tanguay_ZF_120hpf_MORT_legacy,”
as §2

[6] = Tanguay_ZF_120hpf_JAW_legacy: (Legacy) Oregon State University Tanguay Lab 120 Hour Post-fertilization zebrafish Assay for Jaw Malformation (AID 2283638)
Method in brief: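 Static waterborne exposure of dechorionated wild-type (Tropical 5D) zebrafish from 6 to 120 hpf at 28C, 0.64% DMSO vehicle; 5uM trimethyltin chloride served as positive control. Jaw morphology recorded as binary at 120 hpf.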

[7] = Tanguay_ZF_120hpf_OTIC_legacy: (Legacy) Oregon State University Tanguay Lab 120 Hour Post-fertilization zebrafish Assay for Otic Vesicle Malformation (AID 2283639)
Method in brief: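 Wild-type zebrafish larvae, whole-embryo exposure from early stage to 120 hpf at 28C. Binary brightfield scoring of otic vesicle morphology, fitted in the positive direction against the DMSO baseline.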

[8] = Tanguay_ZF_120hpf_PE_legacy: (Legacy) Oregon State University Tanguay Lab 120 Hour Post-fertilization zebrafish Assay for Pericardial Edema (AID 2283640)
Method in brief: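 Read-out is the presence or absence of pericardial edema at 120 hpf under brightfield, with gain of signal fitted against DMSO controls. Larvae (5D wild-type) were statically exposed at 28C with 0.64% final DMSO.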

[9] = Tanguay_ZF_120hpf_BRAI_legacy: (Legacy) Oregon State University Tanguay Lab 120 Hour Post-fertilization zebrafish Assay for Brain Malformation (AID 2283641)
Method in brief: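 Brain malformation in Tropical 5D zebrafish was recorded as a binary endpoint after static compound exposure from early development to 120 hpf at 28C. Activity was analysed against DMSO as negative control.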

[10] = Tanguay_ZF_120hpf_SOMI_legacy: (Legacy) Oregon State University Tanguay Lab 120 Hour Post-fertilization zebrafish Assay for Somite Malformation (AID 2283647)
Method in brief: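 5D WT zebrafish; chorion removed 4 hpf; 1 embryo/well from 6 hpf; static exposure to 120 hpf, 28C, 0.64% DMSO final. Endpoint: somite malformation, binary, brightfield. Mortality excluded.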

Measured: AC50

CS(=O)(=O)OCCCCOS(C)(=O)=O
active: [3] 38.7 µM
inactive: all other assays above
